# Data reported in PubChem BioAssay (NCATS).
# Where “and” joins values, the source holds several entries; their conditions need not be identical. Identical values can stand only once. Inconclusive results are not listed. A call without a number means that no potency is given here. Calls of active or inactive are those of the source. Unless noted, calls follow the shape of the full dose curve.
# Assays:
# [1] = molecular target: DNA dC->dU-editing enzyme APOBEC-3G (Homo sapiens) (UniProt Q9HC16); assay: qHTS for inhibitors of Vif-A3G interactions: Validation (AID 588379; active = well fitted inhibition curve with a large enough effect)
# Outline: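 Yellow fluorescence (Ex 488, Em 500-530) of Vif-coexpressing HeLa A3G-eYFP cells, scanned by Acumen cytometer, reports blocked A3G degradation. Cells plated at 700/well overnight at 37 deg C before compound addition, then a further overnight compound incubation at 37 deg C.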
# [2] = molecular target: Estrogen receptor (Homo sapiens) (UniProt P03372); assay: qHTS assay for small molecule agonists of estrogen receptor alpha signaling (AID 588514); also: nearly all actives have a fitted effect of over 70% in size; also: potency is read from the fitted curve at half-maximal effect
# Outline: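 Read-out: CCF4 fluorescence from a beta-lactamase reporter in ER-alpha-UAS-bla HEK 293 cells after 18 hrs of compound exposure at 37 C. Normalized to 20 nM 17-beta-estradiol (100%) and DMSO (0%).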
# [3] = molecular target: Glucocorticoid receptor (Homo sapiens) (UniProt P04150); assay: qHTS assay for small molecule antagonists of glucocorticoid receptor signaling (AID 588533; active = well fitted inhibition curve with a large enough effect in the signal ratio, with a control signal flat, not every such curve was filed as active; the % refers to the signal ratio;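 also: cells stimulated with 2 nM dexamethasone as agonist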; also: potency is read from the fitted curve at half-maximal effect)
# Outline: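 Antagonist-mode qHTS: compound titrations added to GRE-bla HeLa cells, then dexamethasone 2 nM final; 18 h, 37 C. CCF4 FRET fluorescence normalized to dexamethasone and DMSO; IC50 from Hill fit.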
# [4] = qHTS assay for small molecule antagonists of peroxisome proliferator-activated receptor delta signaling (AID 588535; active = well fitted inhibition curve with a large enough effect in the signal ratio, with a control signal flat, not every such curve was filed as active; the % refers to the signal ratio;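 as to max response: cells co-treated with a PPAR-delta agonist as stimulator during compound exposure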); conditions: HEK293T PPARd-UAS-bla, beta-lactamase FRET ratio, 18 h; 460 nm channel
# Outline: (§1)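 Antagonist-mode qHTS using GeneBLAzer PPAR-delta-UAS-bla HEK293T cells; compound exposure 18 hrs at 37 C over a titration. Ratiometric CCF4 fluorescence at 460/530 nm; concentration-response points fitted to the Hill equation.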
# [5] = molecular target: Peroxisome proliferator-activated receptor delta (Homo sapiens) (UniProt Q03181); assay: as above
# Outline: as §1
# [6] = molecular target: Peroxisome proliferator-activated receptor gamma (Homo sapiens) (UniProt P37231); assay: qHTS assay for small molecule agonists of peroxisome proliferator-activated receptor gamma signaling (AID 588536; active = well fitted curve in the direction sought with a large enough effect in the signal ratio, with a control signal flat, not every such curve was filed as active; the % refers to the signal ratio)
# Outline: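 Beta-lactamase reporter read-out: CCF4 fluorescence (ex 405, em 460/530 nm) after 2 h at RT. HEK293 GeneBLAzer cells were treated for 16 h at 37 C. Hill fits gave EC50 and efficacy versus 2 uM rosiglitazone (100%) and DMSO (0%).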
# [7] = molecular target: Vitamin D3 receptor (Homo sapiens) (UniProt P11473); assay: qHTS assay for small molecule antagonists of vitamin D receptor signaling (AID 588541);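 also: receptor activated by calcitriol during compound treatment; series mostly up to about 77 µM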
# Outline: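 Antagonist-mode beta-lactamase reporter assay: HEK293T VDR-UAS-bla cells were exposed to titrated compound alongside 1-alpha,25-dihydroxyvitamin D3 at 3 nM final for 16 h. Values were normalized to the 50 nM agonist control and DMSO basal, with IC50 and efficacy from Hill equation fits.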
# [8] = molecular target: Vitamin D3 receptor (Homo sapiens) (UniProt P11473); assay: qHTS assay for small molecule agonists of vitamin D receptor signaling (AID 588543)
# Outline: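 VDR-UAS-bla HEK293T cells, 2000/well, 2% charcoal-stripped FBS; compound titration 16 h at 37 C; CCF4 beta-lactamase ratio read. Normalized to 50 nM 1-alpha,25-dihydroxyvitamin D3 (100%) and DMSO; Hill fit gives EC50, efficacy.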
# [9] = qHTS assay for small molecule agonists of retinoid X receptor alpha signaling (AID 588544); conditions: HEK293T RXRa-UAS-bla, beta-lactamase reporter, 18 h; 530 nm emission
# Text: (§2) NIH Chemical Genomics Center [NCGC] U.S. Environmental Protection Agency [EPA] National Institutes of Environmental Health Sciences [NIEHS] National Toxicology Program [NTP] NCGC Assay Overview The Retinoid X receptor (RXR), a nuclear hormone receptor is expressed in liver, spleen, placenta, epidermis, central nervous system. These receptors are able to form homo and heterodimers with other nuclear receptors and due to this heterodimerizing ability, RXR functions as master regulators producing diverse physiological effects. Three subtypes of RXR exist; alpha, beta and gamma. Retinoid X receptor alpha (RXR-alpha) has potential roles in metabolic signaling pathways, skin alopecia, dermal cysts, cardiac development, insulin sensitization etc. Therefore screening environmental chemicals on RXR-alpha signaling can be used for the studies focused on such therapeutic applications.
# (§3) NCGC Assay Protocol Summary Using a beta-lactamase reporter-gene under control of Retinoid X receptor--alpha (RXR-alpha) response element, a cell-based assay [GeneBLAzer (RXR-alpha -UAS-bla assay developed by Invitrogen] was used to measure RXR-alpha ligands signaling. GeneBLAzer RXR-alpha -UAS-bla HEK293T cells were used with assay medium containing 2% charcoal-stripped FBS. The assay was performed in clear bottom black Greiner 1536-well plates. 9-cis-retinoic acid was used in the screen as the positive control. Library compounds were measured for their ability to stimulate the reporter gene activity. Compounds were screened in a titration series in 1536-well format. The fluorescence intensity (405 nm excitation, 460/530 nm emission) was measured using an EnVision plate reader. Data was normalized relative to 9-cis-retinoic acid control (500 nM, 100%), and DMSO only wells (basal, 0%). Concentration-response titration points for each compound were fitted to the Hill equation yielding concentrations of half-maximal stimulation (EC50) and maximal response (efficacy) values. qHTS protocol for RXR-alpha beta-lactamase assay in agonist mode [Step] [Parameter] [Value] [Description] 1. Reagent; 6 uL; 2500 cells/well 2. Incubation; 37 C for 4 hrs 3. Compounds; 23 nL; 0.59 nM to 92 uM 4. Controls (9-cis-retinoic acid); 23 nL, - One column with dose response, start 38 uM, 1:3 dilutions in duplicates - Final concentrations of 500 nM and 50 nM in two columns 5. Incubation; 37 C for 18 hrs 6. Detection reagent; 1 uL of CCF4-dye 7. Incubation; RT for 2 hrs 8. Detection; Fluorescence; Envision plate reader
# [10] = molecular target: Retinoic acid receptor RXR-alpha (Homo sapiens) (UniProt P19793); assay: as above
# Text: as §2, §3
# [11] = molecular target: Thyroid hormone receptor beta (Homo sapiens) (UniProt P10828); assay: qHTS assay for small molecule agonists of thyroid hormone receptor beta signaling (AID 588545)
# Outline: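 Agonist activity was read as beta-lactamase CCF4 fluorescence (405 ex, 460/530 em), scaled between DMSO (0%) and 10 nM T3 (100%), then Hill-fitted for EC50 and efficacy. HEK 293 TR-UAS-bla cells in 2% charcoal/dextran FBS medium were exposed 18 h at 37 C.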
# [12] = qHTS assay for small molecule antagonists of retinoid X receptor alpha signaling (AID 588546; active = well fitted inhibition curve with a large enough effect in the signal ratio, with a control signal flat, not every such curve was filed as active; the % refers to the signal ratio; also: potency is read from the fitted curve at half-maximal effect); conditions: HEK293T RXRa-UAS-bla, beta-lactamase ratio, antagonist mode; measured here: W530 green channel, cytotoxicity proxy
# Outline: (§4)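 Beta-lactamase reporter inhibition, read as CCF4 fluorescence ratio (ex 405, em 460/530 nm) after 2 h at RT. HEK293T UAS-bla cells, 2500/well, were stimulated with 9-cis-RA at 500 or 100 nM final alongside test compound for 18 h at 37 C.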
# [13] = molecular target: Retinoic acid receptor RXR-alpha (Homo sapiens) (UniProt P19793); assay: as above; conditions: HEK293T RXRa-UAS-bla, beta-lactamase ratio, antagonist mode
# Outline: as §4
# [14] = molecular target: Androgen receptor (Homo sapiens) (UniProt P10275); assay: qHTS assay for small molecule agonists of androgen receptor signaling (AID 588515; active = well fitted curve in the direction sought with a large enough effect in the signal ratio, with a control signal flat; the % refers to the signal ratio); conditions: AR-UAS-bla HEK293, beta-lactamase ratio, agonist 16 h; stronger effect = higher value
# Outline: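 Stimulation of an AR-responsive β-lactamase reporter in GripTite HEK293 cells was measured after 16 h compound exposure at 37 °C, via CCF4 fluorescence after 2 h RT. EC50 from Hill fits, normalized to R1881 at 30 nM.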
# [15] = molecular target: Glucocorticoid receptor (Homo sapiens) (UniProt P04150); assay: qHTS assay for small molecule agonists of glucocorticoid receptor signaling (AID 588532; active = well fitted curve in the direction sought with a large enough effect in the signal ratio, with a control signal flat; the % refers to the signal ratio); conditions: HeLa MMTV-bla, beta-lactamase ratio, agonist, 18 h; stronger effect = higher value; percent of dexamethasone control, DMSO zero
# Outline: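 Quantitative HTS using CellSensor MMTV-bla HeLa cells in charcoal/dextran-treated serum; compounds tested up to 92 uM. After 18 h at 37 C, CCF4 dye reported reporter induction.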
# [16] = molecular target: Peroxisome proliferator-activated receptor gamma (Homo sapiens) (UniProt P37231); assay: qHTS assay for small molecule antagonists of peroxisome proliferator-activated receptor gamma signaling (AID 588537; active = well fitted inhibition curve with a large enough effect in the signal ratio, with a control signal flat, not every such curve was filed as active; the % refers to the signal ratio; also: potency is read from the fitted curve at half-maximal effect)
# Outline: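 Cell-based beta-lactamase assay; GW9662 served as the antagonist control. Stimulation used rosiglitazone, final 50 nM, 16 h, 37 C.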
# [17] = molecular target: Thyroid hormone receptor beta (Homo sapiens) (UniProt P10828); assay: qHTS assay for small molecule antagonists of thyroid hormone receptor beta signaling (AID 588547; active = well fitted inhibition curve with a large enough effect in the signal ratio, with a control signal flat, not every such curve was filed as active; the % refers to the signal ratio; also: potency is read from the fitted curve at half-maximal effect;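 as to activity change % (negative = inhibition): cells stimulated with 0.4 nM T3 agonist during compound exposure; series mostly up to about 77 µM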); conditions: TR-UAS-bla HEK293, beta-lactamase ratio, antagonist mode, 18 h
# Outline: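 Inhibition of T3-driven (0.4nM final) beta-lactamase reporter activity was measured over 0.59 nM to 92 uM compound after 18 h at 37 C. The cells were GripTite HEK293 TR-UAS-bla in charcoal/dextran-stripped serum, with CCF4 ratio read-out and IC50 from Hill fits.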
# [18] = molecular target: Androgen receptor (Homo sapiens) (UniProt P10275); assay: qHTS assay for small molecule antagonists of androgen receptor signaling (AID 588516; active = well fitted curve in the direction sought with a large enough effect in the signal ratio, with a control signal flat, not every such curve was filed as active; the % refers to the signal ratio; also: potency is read from the fitted curve at half-maximal effect)
# Outline: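 AR-UAS-bla GripTite HEK 293 cells (2000/well) treated with compound titrations plus 10 nM R1881 for 16 h at 37C. Beta-lactamase read by CCF4 FRET (460/530 nm); IC50 from Hill fits, normalized to R1881 and DMSO control wells.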
# [19] = molecular target: Estrogen receptor (Homo sapiens) (UniProt P03372); assay: qHTS assay for small molecule antagonists of estrogen receptor alpha signaling (AID 588513; active = well fitted curve in the direction sought with a large enough effect in the signal ratio, with a control signal flat, not every such curve was filed as active; the % refers to the signal ratio)
# Outline: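 ER-alpha-UAS-bla GripTite HEK 293 cells in 2% charcoal/dextran-treated FBS medium; compounds titrated (1:2, duplicate), then stimulated with 0.5 nM 17-beta-estradiol for 18 h at 37C. CCF4 beta-lactamase fluorescence; Hill-fit IC50 and efficacy.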
# [20] = molecular target: Bile acid receptor (Homo sapiens) (UniProt Q96RI1); assay: qHTS assay for small molecule antagonists of farnesoid X receptor signaling (AID 588526)
# Outline: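 Beta-lactamase reporter antagonist mode: HEK293T FXR-UAS-bla cells, titrated compound, CDCA stimulation, 16 h 37 C, CCF4 dye 2 h RT. Data normalized to CDCA 50 uM and DMSO; Hill-fit IC50.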
# Chain of Peroxisome proliferator-activated receptor delta (Homo sapiens) (Q03181 whole entry, looked up): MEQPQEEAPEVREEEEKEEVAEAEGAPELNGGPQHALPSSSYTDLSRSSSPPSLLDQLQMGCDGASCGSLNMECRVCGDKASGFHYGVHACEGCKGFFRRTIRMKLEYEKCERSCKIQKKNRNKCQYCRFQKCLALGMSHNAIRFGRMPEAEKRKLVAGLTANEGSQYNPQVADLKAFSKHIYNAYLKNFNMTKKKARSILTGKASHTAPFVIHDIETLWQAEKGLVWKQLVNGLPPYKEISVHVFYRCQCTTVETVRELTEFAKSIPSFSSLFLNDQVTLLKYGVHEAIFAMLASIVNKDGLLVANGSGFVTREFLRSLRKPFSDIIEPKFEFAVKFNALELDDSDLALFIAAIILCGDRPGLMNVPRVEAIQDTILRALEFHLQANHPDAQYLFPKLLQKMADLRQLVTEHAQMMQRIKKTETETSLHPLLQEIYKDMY
# Chain of Estrogen receptor (Homo sapiens) (P03372 whole entry, looked up): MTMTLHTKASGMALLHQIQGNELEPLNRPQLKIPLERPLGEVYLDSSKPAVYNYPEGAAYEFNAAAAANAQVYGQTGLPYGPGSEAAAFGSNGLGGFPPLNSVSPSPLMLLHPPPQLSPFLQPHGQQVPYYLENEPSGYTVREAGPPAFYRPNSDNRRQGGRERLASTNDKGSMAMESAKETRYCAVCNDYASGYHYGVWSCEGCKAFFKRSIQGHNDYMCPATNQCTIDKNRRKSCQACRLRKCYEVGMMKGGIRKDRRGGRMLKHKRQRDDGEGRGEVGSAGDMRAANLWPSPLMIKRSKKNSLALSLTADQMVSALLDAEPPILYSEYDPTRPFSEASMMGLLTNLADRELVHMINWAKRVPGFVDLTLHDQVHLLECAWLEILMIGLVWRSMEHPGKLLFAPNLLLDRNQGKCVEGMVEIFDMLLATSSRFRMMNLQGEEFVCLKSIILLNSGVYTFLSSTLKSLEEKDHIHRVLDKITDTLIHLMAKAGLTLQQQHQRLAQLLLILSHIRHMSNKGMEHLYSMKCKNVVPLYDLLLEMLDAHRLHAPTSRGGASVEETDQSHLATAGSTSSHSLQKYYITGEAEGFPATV
# Chain of Androgen receptor (Homo sapiens) (P10275 whole entry, looked up): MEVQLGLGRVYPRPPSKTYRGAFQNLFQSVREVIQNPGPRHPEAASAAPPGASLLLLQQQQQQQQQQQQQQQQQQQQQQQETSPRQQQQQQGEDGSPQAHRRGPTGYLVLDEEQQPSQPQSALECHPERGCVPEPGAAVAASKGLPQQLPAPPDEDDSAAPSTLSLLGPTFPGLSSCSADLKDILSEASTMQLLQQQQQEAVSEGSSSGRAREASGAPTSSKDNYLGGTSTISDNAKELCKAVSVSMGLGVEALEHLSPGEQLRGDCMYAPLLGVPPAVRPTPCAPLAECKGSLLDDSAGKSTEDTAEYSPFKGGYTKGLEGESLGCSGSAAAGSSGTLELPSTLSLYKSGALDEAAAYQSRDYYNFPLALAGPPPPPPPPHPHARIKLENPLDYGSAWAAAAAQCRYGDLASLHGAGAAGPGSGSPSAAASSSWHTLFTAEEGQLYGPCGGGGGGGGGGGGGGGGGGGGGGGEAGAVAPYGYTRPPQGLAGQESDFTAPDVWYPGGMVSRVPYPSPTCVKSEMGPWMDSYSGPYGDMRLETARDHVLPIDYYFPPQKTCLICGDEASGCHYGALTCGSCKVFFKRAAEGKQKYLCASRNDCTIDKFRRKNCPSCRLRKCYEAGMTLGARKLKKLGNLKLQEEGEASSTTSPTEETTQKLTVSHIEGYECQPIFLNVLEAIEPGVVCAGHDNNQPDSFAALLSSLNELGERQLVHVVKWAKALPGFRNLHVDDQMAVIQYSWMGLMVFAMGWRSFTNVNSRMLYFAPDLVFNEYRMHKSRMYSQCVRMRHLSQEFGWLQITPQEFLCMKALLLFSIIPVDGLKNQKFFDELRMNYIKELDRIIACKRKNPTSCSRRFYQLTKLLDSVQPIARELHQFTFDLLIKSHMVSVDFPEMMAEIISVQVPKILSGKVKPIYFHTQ
# Chain of Thyroid hormone receptor beta (Homo sapiens) (P10828 whole entry, looked up): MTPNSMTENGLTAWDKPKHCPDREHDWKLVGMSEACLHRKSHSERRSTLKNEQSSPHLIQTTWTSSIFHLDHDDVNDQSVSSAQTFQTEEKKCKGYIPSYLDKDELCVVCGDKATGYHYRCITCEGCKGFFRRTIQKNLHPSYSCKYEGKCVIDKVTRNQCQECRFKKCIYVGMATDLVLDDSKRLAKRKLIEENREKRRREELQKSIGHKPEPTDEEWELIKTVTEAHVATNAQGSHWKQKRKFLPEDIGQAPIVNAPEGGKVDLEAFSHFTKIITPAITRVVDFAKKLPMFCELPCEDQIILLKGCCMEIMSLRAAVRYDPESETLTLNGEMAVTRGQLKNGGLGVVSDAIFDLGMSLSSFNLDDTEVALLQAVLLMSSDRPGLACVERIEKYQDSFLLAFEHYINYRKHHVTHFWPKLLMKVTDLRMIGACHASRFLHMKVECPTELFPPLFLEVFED
# Chain of DNA dC->dU-editing enzyme APOBEC-3G (Homo sapiens) (Q9HC16 whole entry, looked up): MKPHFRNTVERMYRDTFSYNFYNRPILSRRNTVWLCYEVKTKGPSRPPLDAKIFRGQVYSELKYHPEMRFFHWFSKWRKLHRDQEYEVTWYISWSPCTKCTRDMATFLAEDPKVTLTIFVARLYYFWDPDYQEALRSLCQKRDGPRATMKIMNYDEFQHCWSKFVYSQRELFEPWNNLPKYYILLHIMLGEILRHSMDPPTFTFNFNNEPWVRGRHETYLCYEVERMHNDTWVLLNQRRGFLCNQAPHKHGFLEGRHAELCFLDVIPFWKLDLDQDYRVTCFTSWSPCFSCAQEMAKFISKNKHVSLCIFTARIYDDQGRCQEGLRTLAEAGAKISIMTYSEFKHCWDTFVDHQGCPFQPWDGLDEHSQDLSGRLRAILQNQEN
# Chain of Retinoic acid receptor RXR-alpha (Homo sapiens) (P19793 whole entry, looked up): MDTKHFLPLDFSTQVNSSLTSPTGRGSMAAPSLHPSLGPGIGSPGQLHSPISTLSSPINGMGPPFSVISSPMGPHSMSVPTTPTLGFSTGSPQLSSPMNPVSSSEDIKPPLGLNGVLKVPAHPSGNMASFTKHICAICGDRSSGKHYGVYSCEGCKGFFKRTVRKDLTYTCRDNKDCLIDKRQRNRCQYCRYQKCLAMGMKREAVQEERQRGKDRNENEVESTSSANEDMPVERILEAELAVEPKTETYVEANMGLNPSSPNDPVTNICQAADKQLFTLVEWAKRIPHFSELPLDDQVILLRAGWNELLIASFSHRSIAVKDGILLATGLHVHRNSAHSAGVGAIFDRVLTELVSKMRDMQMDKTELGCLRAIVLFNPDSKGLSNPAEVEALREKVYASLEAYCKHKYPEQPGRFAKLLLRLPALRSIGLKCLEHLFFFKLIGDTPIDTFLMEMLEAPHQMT
# Chain of Glucocorticoid receptor (Homo sapiens) (P04150 whole entry, looked up): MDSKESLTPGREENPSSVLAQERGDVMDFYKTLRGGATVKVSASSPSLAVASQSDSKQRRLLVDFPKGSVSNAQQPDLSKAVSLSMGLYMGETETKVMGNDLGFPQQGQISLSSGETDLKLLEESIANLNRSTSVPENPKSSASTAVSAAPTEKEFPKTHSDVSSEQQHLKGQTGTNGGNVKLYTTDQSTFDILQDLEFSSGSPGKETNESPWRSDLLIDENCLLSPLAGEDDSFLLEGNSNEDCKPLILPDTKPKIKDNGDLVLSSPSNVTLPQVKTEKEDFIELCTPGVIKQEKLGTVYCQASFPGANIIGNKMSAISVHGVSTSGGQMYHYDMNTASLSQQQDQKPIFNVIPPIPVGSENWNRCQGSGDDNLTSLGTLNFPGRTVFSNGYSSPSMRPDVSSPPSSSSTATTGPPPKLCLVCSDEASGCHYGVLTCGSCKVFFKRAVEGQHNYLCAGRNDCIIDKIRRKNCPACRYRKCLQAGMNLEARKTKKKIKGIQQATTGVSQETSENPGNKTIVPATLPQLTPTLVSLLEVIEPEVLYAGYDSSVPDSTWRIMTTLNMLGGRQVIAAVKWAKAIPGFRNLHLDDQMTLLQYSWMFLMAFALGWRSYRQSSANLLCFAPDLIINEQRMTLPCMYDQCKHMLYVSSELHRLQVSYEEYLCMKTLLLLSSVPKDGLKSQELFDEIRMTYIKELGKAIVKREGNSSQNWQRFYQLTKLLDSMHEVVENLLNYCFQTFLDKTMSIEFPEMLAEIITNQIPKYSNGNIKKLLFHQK
# Chain of Vitamin D3 receptor (Homo sapiens) (P11473 whole entry, looked up): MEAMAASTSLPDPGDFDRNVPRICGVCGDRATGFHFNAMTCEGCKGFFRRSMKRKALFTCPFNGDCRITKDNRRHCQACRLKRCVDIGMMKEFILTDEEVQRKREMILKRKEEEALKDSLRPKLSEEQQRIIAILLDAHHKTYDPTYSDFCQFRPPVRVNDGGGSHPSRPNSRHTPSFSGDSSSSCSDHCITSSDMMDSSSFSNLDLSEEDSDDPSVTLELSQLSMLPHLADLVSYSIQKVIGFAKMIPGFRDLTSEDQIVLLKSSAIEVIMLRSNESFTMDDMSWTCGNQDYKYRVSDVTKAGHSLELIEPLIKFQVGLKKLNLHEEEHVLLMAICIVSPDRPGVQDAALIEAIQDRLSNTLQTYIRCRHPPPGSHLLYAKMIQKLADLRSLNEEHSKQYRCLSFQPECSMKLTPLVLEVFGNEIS
# Chain of Peroxisome proliferator-activated receptor gamma (Homo sapiens) (P37231 whole entry, looked up): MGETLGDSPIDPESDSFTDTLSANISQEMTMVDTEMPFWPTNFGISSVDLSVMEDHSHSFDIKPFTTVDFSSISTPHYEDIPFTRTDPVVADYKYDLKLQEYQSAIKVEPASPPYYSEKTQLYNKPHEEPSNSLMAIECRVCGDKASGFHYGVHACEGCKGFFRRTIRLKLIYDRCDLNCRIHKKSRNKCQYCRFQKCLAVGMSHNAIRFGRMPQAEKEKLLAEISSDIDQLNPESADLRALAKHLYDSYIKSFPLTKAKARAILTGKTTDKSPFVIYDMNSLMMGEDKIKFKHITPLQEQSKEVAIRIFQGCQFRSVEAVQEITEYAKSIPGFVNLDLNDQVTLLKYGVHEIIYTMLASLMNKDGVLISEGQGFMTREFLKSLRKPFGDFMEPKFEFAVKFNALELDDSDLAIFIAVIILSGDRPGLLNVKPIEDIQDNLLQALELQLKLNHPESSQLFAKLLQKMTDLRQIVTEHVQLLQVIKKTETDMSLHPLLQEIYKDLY
smiles,measurement,setting,value
COc1ccc2[nH]c(=O)c3c(c2c1)OC(C)(C)C=C3,outcome,[1],inactive
O=C(O)CC(O)(CC(=O)O)C(=O)O,Potency,[2],inactive
same,Potency,[3],inactive
same,max response,[4],-9.3% and -1.59% and -15.8%
same,outcome,[5],inactive
same,outcome,[6],inactive
same,outcome,[7],inactive
same,outcome,[8],inactive
same,max response,[9],2.81% and -9.62% and -10.5%
same,outcome,[10],inactive
same,outcome,[11],inactive
same,max response,[12],-2.45% and -5.52% and -2.31%
same,max response,[13],-0.99% (inactive) and 3.25% (inactive) and -0.625% (inactive)
COc1cc(C[C@H]2C(=O)OC[C@@H]2Cc2ccc(OC)c(OC)c2)ccc1O,outcome,[1],inactive
CN(C)Cc1ccccc1,activation,[14],-4.67% (inactive)
same,activation,[15],-2.09% (inactive)
same,Potency,[3],inactive
same,max response,[4],-30.1%
same,outcome,[5],inactive
same,outcome,[6],inactive
same,Potency,[16],inactive
same,outcome,[7],inactive
same,max response,[9],-2.82%
same,outcome,[10],inactive
same,outcome,[11],inactive
same,max response,[12],-2.86%
same,max response,[13],-1.44% (inactive)
same,activity change % (negative = inhibition),[17],-0.727% (inactive)
CCCCCCCCCC(=O)O,activation,[14],-19.5% (inactive) and -1.38% (inactive)
same,Potency,[18],inactive
same,activation,[15],-0.446% (inactive)
same,Potency,[3],inactive
same,max response,[4],24%
same,outcome,[5],inactive
same,outcome,[7],inactive
same,outcome,[8],inactive
same,max response,[9],6.89% and 0.0203%
same,outcome,[10],inactive
same,outcome,[11],inactive
same,max response,[12],6.37% and -10.5%
same,max response,[13],-2.15% (inactive) and -5.65% (inactive)
same,activity change % (negative = inhibition),[17],17.7% (inactive)
CCCCCCCC/C=C\CCCCCCCC(=O)OC[C@@H](O)[C@H]1OC[C@H](O)[C@H]1O,Potency,[2],2 µM (active)
same,Potency,[3],inactive
same,max response,[4],-7.22%
same,outcome,[5],inactive
same,outcome,[6],inactive
same,outcome,[7],inactive
same,outcome,[8],inactive
same,max response,[9],-2.66%
same,outcome,[10],inactive
same,outcome,[11],inactive
same,max response,[12],-8.17%
same,max response,[13],-13.5% (inactive)
C=Cc1ccccc1,outcome,[19],inactive
same,Potency,[2],inactive
same,max response,[4],-7.04% and -9%
same,outcome,[5],inactive
same,outcome,[6],inactive
same,Potency,[16],inactive
same,outcome,[7],inactive
same,outcome,[8],inactive
same,max response,[9],-4.91%
same,outcome,[10],inactive
same,max response,[12],-10.4% and -6.3%
same,max response,[13],1.17% (inactive) and -1.22% (inactive)
CC(=O)C1=C(O)C=C2Oc3c(C(C)=O)c(O)c(C)c(O)c3[C@]2(C)C1=O,outcome,[1],inactive
CN(C)CCCn1cc(C2=C(c3c[nH]c4ccccc34)C(=O)NC2=O)c2ccccc21,outcome,[1],inactive
COC(C)=O,outcome,[19],inactive
same,Potency,[2],inactive
same,outcome,[20],inactive
same,activation,[15],-4.63% (inactive)
same,Potency,[3],inactive
same,max response,[4],27.1%
same,outcome,[5],inactive
same,outcome,[6],inactive
same,max response,[9],-9.31%
same,outcome,[10],inactive
same,outcome,[11],inactive
same,max response,[12],-2.37%
same,max response,[13],11.4% (inactive)
same,activity change % (negative = inhibition),[17],-1.11% (inactive)
O=S(=O)(c1ccccc1)N(CC(F)(F)F)c1ccc(C(O)(C(F)(F)F)C(F)(F)F)cc1,Potency,[2],inactive
same,Potency,[18],44.7 µM (active)
same,activation,[15],3.66% (inactive)
same,Potency,[3],39.8 µM (active)
same,max response,[4],-29.6%
same,outcome,[5],inactive
same,max response,[9],-15.6%
same,outcome,[10],inactive
same,outcome,[11],inactive
same,max response,[12],-56.3%
same,Potency,[13],12.6 µM (active)
NCCCC(=O)O,outcome,[1],inactive
CCc1ccccc1OC[C@@H](O)CN[C@H]1CCCc2ccccc21,outcome,[1],inactive
CC(=O)S[C@@H]1CC2=CC(=O)CC[C@]2(C)[C@H]2CC[C@@]3(C)[C@@H](CC[C@@]34CCC(=O)O4)[C@H]12,Potency,[2],inactive
same,activation,[15],-13.6% (inactive)
same,Potency,[16],39.8 µM (active)
same,outcome,[11],inactive
same,Potency,[17],28.2 µM (active)
Cc1ccc(OC[C@H](O)[C@H](C)NC(C)C)c2c1CCC2,outcome,[1],inactive
